About 79,000 compounds went through this panel and 15% of them were active in at least one assay; those are over-represented in the sample as a whole. A number with no mark means an inactive call. The source made the active and inactive calls. Cut-off read from the data, not from the text of the source: active = growth inhibition above about 70%; inactive = the rest.
What was measured:
[1] = NCI Yeast Anticancer Drug Screen. Data for the rad50 strain (AID 155);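 note: 0% = growth of vehicle-only cultures of the same strain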; settings: S. cerevisiae rad50 strain growth inhibition; at 50.0 µM; active compounds read high
Method in brief: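 Cells are treated with compound, grown, and their growth is then scored against vehicle-only cultures of the same repair-deficient yeast strain.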

[2] = NCI Yeast Anticancer Drug Screen. Data for the mec2-1 strain (AID 157); settings: S. cerevisiae mec2-1 strain, at 50.0 µM, active compounds read high
Method in brief: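 Cells of the genetically defined mec2-1 yeast strain are incubated with test compound. Inhibition of growth is calculated against vehicle-treated controls.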

[3] = NCI Yeast Anticancer Drug Screen. Data for the sgs1 mgt1 strain (AID 161);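 note: 0% = growth of cultures given vehicle only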; settings: S. cerevisiae sgs1 mgt1 strain, at 50.0 µM, active compounds read high
Method in brief: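 Mutant yeast exposed to compound; growth scored against vehicle-only wells.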

[4] = NCI Yeast Anticancer Drug Screen. Data for the cln2 rad14 strain (AID 165);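 note: 0% = growth equal to vehicle treated cultures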; settings: S. cerevisiae cln2 rad14 strain, at 50.0 µM, active compounds read high
Method in brief: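 The screen exposed genetically defined yeast (cln2 rad14) to test compounds and scored growth inhibition relative to vehicle-treated controls.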

[5] = NCI Yeast Anticancer Drug Screen. Data for the bub3 strain (AID 167); settings: S. cerevisiae bub3 mutant strain, at 50.0 µM, active compounds read high
Method in brief: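 Part of a panel of yeast mutants defective in DNA damage repair or cell cycle regulation. Each strain is grown with compound, and inhibition is calculated relative to solvent-treated cultures.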

[6] = NCI Yeast Anticancer Drug Screen. Data for the mlh1 rad18 strain (AID 175); settings: S. cerevisiae mlh1 rad18 strain growth inhibition; at 50.0 µM; active compounds read high
Method in brief: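 Compound-treated yeast growth, normalised to vehicle controls. Strain bears defined DNA repair mutations.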

SMILES | growth inhibition [1] | growth inhibition [2] | growth inhibition [3] | growth inhibition [4] | growth inhibition [5] | growth inhibition [6]
CC(C)c1cc2c(cc1O)C1(C)CCCC(C)(C)C1=CC2=O (centres undefined) | -1.65% | -28.9% | -8.15% | -17% | -5.8% | -13.1%
Clc1cccc2ccccc12 | 7.8% | -12.2% | 0.1% | 14.1% | 3.4% | 16.1%
N#CS.N=C=S.O=N[O-].[Co+3].[NH-]CC[NH-].[NH-]CC[NH-] | -6.55% | 6.3% | 8.25% | -34% | 50.7% | 12.7%
Clc1ccc(-c2csc3cccc[n+]23)cc1 | 7.5% | 4.35% | 19.4% | 24.1% | 22.8% | 19.3%
O=P(O)(Nc1ccccc1)Nc1ccccc1 | 21.7% | 33.4% | 21% | -15.1% | 25.3% | 15.3%
COc1c2c(cc3c1OCO3)[C@]13C=C[C@H](OC)C[C@H]1N(C2)CC3O (some centres undefined) | 17.2% | 5.75% | 3.6% | -0.55% | 1.55% | -53.9%
O=P1(N2CCCCC2)OCC2(CO1)COP(=O)(N1CCCCC1)OC2 (centres undefined) | -7.15% | -0.6% | 0.1% | -7.55% | -1.65% | 3.2%
CCOP12(OCC)NC(=O)OC1(C(F)(F)F)c1ccccc1O2 (centres undefined) | -19.4% | 3.9% | -38% | -7% | -26.4% | -36.4%
O=S(=O)(O)c1ccc(Cl)cc1 | -0.45% | -3.2% | -1.15% | 23.1% | 0.3% | 9.1%
COP(=O)(OC)C1(c2ccccc2)C2C3CCC(C3)C21 (centres undefined) | 1.75% | 21.7% | 2.65% | -7% | 14.8% | 17.8%
CCC1(CCOc2ccccc2)C(=O)NC(=O)NC1=O | -10.9% | -1.45% | 1.3% | -6.55% | 1.6% | -1.85%
S=C(N/N=C\c1cccc(I)c1)NC1CN2CCC1CC2 (centres undefined) | 19.1% | 3.25% | 14.4% | 14.8% | 3.2% | 13.9%
Cc1ccc(Cl)c2c1CC(=[N+]=[N-])C2=O | 10.2% | 5.2% | 8.7% | -0.45% | 10.5% | 7.15%
CCCCCC1(C(C)C)C(=O)NC(=O)NC1=O | 3.1% | 8.65% | 1.5% | 15.3% | -0.6% | 6.35%
O=[N+]([O-])c1cccc([As](=O)(O)c2ccc(O)c([N+](=O)[O-])c2)c1 | 5.6% | 10.2% | 15.1% | -4.3% | 20.4% | 4.65%
COC(=O)C[N+]1(C)C2CCC1CC(O)C2 (centres undefined) | 1.5% | 2.75% | 0.55% | -23.3% | -17.1% | 9.95%
CC(C)(C)[CH2][Sn]([Cl])([CH2]C(C)(C)C)[CH2]C(C)(C)C | 99% (active) | 99.3% (active) | 21.8% | 99% (active) | 99.2% (active) | 99% (active)
CCC1(O)C(=O)OCc2c1cc1n(c2=O)Cc2cc3cc(N)ccc3nc2-1 (centres undefined) | 85% (active) | 88.5% (active) | 77.5% (active) | 56.8% | 56.1% | 72.2% (active)
COc1cc(/C=N/NC(=O)CN(C)C)cc(OC)c1N(CCCl)CCCl | 8.85% | 10.4% | -15.7% | 17.9% | -2.25% | 5.2%
CCC1(C(C)=O)CN2CCc3cc(OC)c(OC)cc3C2N2CCc3ccc(OC)c(OC)c3C21 (centres undefined) | 96.9% (active) | 97.8% (active) | 97.7% (active) | 96.7% (active) | 98.5% (active) | 98% (active)

SMILES | growth inhibition [1] | growth inhibition [2] | growth inhibition [3] | growth inhibition [4] | growth inhibition [5] | growth inhibition [6]
CO[C@H](C)[C@](O)(C(=O)OCC1=CC[N+]2([O-])CC[C@H](O)[C@@H]12)C(C)C (some centres undefined) | 1.75% | -20.2% | 2.35% | 7.25% | -8.95% | -10.2%
COc1cc(C=C2C(=O)NC(=S)NC2=O)cc(OC)c1OC | 5.05% | -15.9% | 3.35% | 18.6% | -1.35% | -0.95%
CCC(CC)CNC(=O)C(Cl)Cl | -2.25% | -9.8% | 18.6% | -18.1% | -3.4% | -1%
CC(Cl)CN(CC(C)Cl)c1ccc2c(c1)Cc1ccccc1-2 (centres undefined) | -20.8% | -10.1% | 2.65% | -46.9% | 23.1% | 9%
CCOP(=O)(OCC)/C(C#N)=C/c1cnc[nH]1 | -51.6% | -30.6% | -38% | -17.2% | -20.2% | -54.5%
CCC12C=CCN3CCC4(C(=C(C(=O)OC)C1)Nc1ccccc14)[C@H]32 (some centres undefined) | 6.7% | 6% | 6% | -8% | 7.25% | 0.8%
CCC[N+]12C(O)C(CC)C3CC1C1N(C)c4ccc(Br)cc4C14CC2C3C4O (centres undefined) | 27.9% | 8.3% | 4.35% | -12.3% | 6.85% | 20.9%
[N-]=[N+]=C1C(=O)C2CC3CC1CC2C3 (centres undefined) | -3.55% | 12.7% | -9.35% | 8.55% | 1.9% | 1.5%
N=c1nc(N)n2c(N)nc(=N)n12 | 19.9% | 12.7% | -1.55% | 4.05% | -1.75% | 2.45%
CCCCOP(=O)(OCCCC)Oc1ccc2ccccc2c1 | 93.1% (active) | 93.2% (active) | 95.4% (active) | 92.8% (active) | 95.1% (active) | 95.4% (active)
O=C(CP(=O)(O)O)c1cccs1 | -10.6% | -10.3% | -28% | -10.8% | -17.8% | -18.9%
N#CCCSCCC#N | 25.4% | 6.55% | 14.1% | 3.7% | 6.8% | 4.6%
CCC(O)C[As](=O)(O)c1ccccc1OC (centres undefined) | 5.75% | 20.2% | 2% | -1.6% | 18.1% | -1.65%
CCOP(=O)(O)C1CCCC(C)[N-]1.CCOP(=O)(O)C1CCCC(C)[N-]1.CCOP(=O)(O)C1CCCC(C)[N-]1.[Ti+3] (centres undefined) | 1.7% | 0.1% | -6.55% | -24.1% | -6.3% | 2.6%
NCCn1ccc2ccccc21 | 8.2% | -21.2% | 5.35% | 7.35% | -0.4% | 18.2%
CCOC(OCC)/C(=C\N(C)C)N=C(C#N)C#N | 0.95% | -2.4% | 5.35% | -35.4% | 3.25% | -2.05%
O=S(=O)(O)C1CCC(O)C2[N-]CCCC21.O=S(=O)(O)C1CCC(O)C2[N-]CCCC21.[Zn+2] (centres undefined) | 1.75% | 0.9% | 6.2% | 25.8% | -10.7% | 5.05%
COc1cc(C2c3cc4c(cc3OC3(OC)COC(=O)C23)OCO4)cc(OC)c1OC(C)=O (centres undefined) | -8.95% | 0.45% | -2.05% | -6.9% | -24.6% | 8.1%
O=C(CCc1ccccc1)Nc1ccc(Cl)cc1C(=O)c1ccccc1 | -0.85% | 20.2% | 24.4% | -26.2% | 54.1% | 28.6%
